Results filed as inconclusive are left out. Calls of active or inactive are those of the source.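 Rule for the calls, unless noted: active = Her2 level under about 52% in both replicate screens, with viability over 70% of control (limit read from the data); inconclusive = Her2 under the limit in one screen only, or viability under 70%; inactive = Her2 level above the set limit.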
Columns and labels:
[1] = reducers of endogenous Her2 protein level, primary screen, SKBR3 breast tumor cells, AlphaScreen, ATP viability (AID 461); conditions: 18-24 h, measured here: SKBR3 viability, ATP luminescence, at 10 µM;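 for Her2 level: lower value means less Her2 protein in the cells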;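 for viability: percent of carrier control wells set as 100% viability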
[2] = molecular target: Receptor tyrosine-protein kinase erbB-2 (Homo sapiens) (UniProt P04626); assay: as above; conditions: 18-24 h, at 10 µM, stronger effect = lower value
[3] = SK-BR-3 cell growth inhibitors, pilot screen, 24 h, human (AID 572;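 active = viability at or below 10% of carrier control in both of two separate runs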;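 note: compound exposure lasted between 18 and 24 h rather than exactly 24 h; 100% = carrier-treated control wells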); conditions: SK-BR-3 viability, CellTiter-Glo luminescence, at 10 µM, stronger effect = lower value
[4] = HUVEC growth inhibition – cell-based, human, primary screen (AID 575;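 active = viability at or below 30% in both replicate assays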;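 note: 100% = median of untreated cell wells with 0.1% DMSO on each plate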); conditions: HUVEC proliferation, CellTiter-Glo luminescence, 72 h; at 10 µM; stronger effect = lower value
[5] = growth inhibitors of H69AR lung tumor, primary screen, human, duplicate replicates (AID 580;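 active = viability at or under a set limit in both replicates, limit being median viability minus 3 SD, cut at about 48% in these data, passing the limit was not always enough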;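 note: 100% = mean luminescence of untreated wells and 0% = no signal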); conditions: H69AR lung tumor cells viability, ATP luminescence, 72 h; at 10 µM; stronger effect = lower value
[6] = reversal of MRP1-mediated doxorubicin resistance, pilot screen, H69AR cells, doxorubicin co-treatment (AID 601;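 active = viability loss from added drug above about 55%, and viability with drug at most 40%, in both replicates, limit read from the data, passing the limit was not always enough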); conditions: CellTiter-Glo, 72 h, at 10 µM; for differential viability (reversal): stronger effect = higher value
[7] = 384-well plate pilot, post-Golgi transport modulator project, inhibition of yeast transport mutant growth (AID 636; in the data active = inhibition above about 31%); conditions: absorbance 615 nm, about 18 h, stronger effect = higher value
[8] = growth suppression of yeast trafficking mutant, preliminary HTS, modulators of trafficking downstream of Golgi apparatus project, 1536-format plate, OD 615 nm (AID 637; in the data active = inhibition above about 30%); conditions: yeast transport mutant growth, absorbance 615 nm, 18 h; stronger effect = higher value
[9] = OD615 S. cerevisiae growth inhibition, permissive medium, pilot counter-assay, permissive growth control for S. cerevisiae lifespan shortening project (AID 705;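 active = growth inhibition above 25% in both replicates, a cutoff set 3 SD above the mean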); conditions: OD615, 24 h, at 10 µM, stronger effect = higher value
[10] = Restrictive medium S. cerevisiae growth inhibition, OD615, pilot screen of yeast lifespan reduction project, restrictive growth control (AID 706;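 active = growth inhibition above a set limit, 3 SD over mean compound inhibition, in both replicates, cut at about 43% in these data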;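 note: modified DeaD lifespan yeast strain shifted to restrictive glucose medium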); conditions: OD615, 48 h, at 10 µM, stronger effect = higher value
[11] = viability gain of MRP-1-high H69AR cells under doxorubicin, pilot screen, MRP-1 activator project, CellTiter-Glo, duplicate (AID 807;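 active = viability increase at or above a cutoff of the median across tested compounds plus 3 SD, cut at about 8.5% in these data, passing the limit was not always enough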;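 note: compound pretreatment 18-22 h then 72 h combined with doxorubicin; 0% = doxorubicin alone and 100% = vehicle without doxorubicin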); conditions: H69AR viability with doxorubicin, CellTiter-Glo luminescence; at 10 µM; stronger effect = higher value
[12] = growth suppression of beta-catenin knockout HCT116, pilot screen, human colon tumor cells (AID 823;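 active = cell viability at or below a set limit in both duplicate runs, the limit being the all-compound median minus 4 SD, cut at about 23% in these data, passing the limit was not always enough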;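 note: 0% = wells killed by 20 µM Hyamine and 100% = untreated DMSO cell wells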); conditions: CellTiter-Glo, 60 h, at 10 µM, stronger effect = lower value
[13] = growth suppression of PTEN-deleted HCT116, pilot screen, cell-based, HCT116 clonal line, CellTiter-Glo (AID 824;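 active = viability at or below 27.92% in each of two runs, the all-compound median minus 4 SD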;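 note: 0% = 20 µM Hyamine control and 100% = vehicle cell control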); conditions: 60 h, at 10 µM, stronger effect = lower value
[14] = inhibitors of the yeast RAM network, pilot screen, dse1pr::URA3 reporter, 5-FOA selection (AID 869;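 active = inhibition over a set limit, the all-compound mean plus 3 SD, in both replicate runs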;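 note: 0% = DMSO wells with no growth and 100% = 10 µM 1-NA-PP1 with full growth; RAM network block rescues cells from 5-FOA so hits raise OD615 growth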); conditions: S. cerevisiae dse1pr::URA3 5-FOA growth, OD615, 2 d; at 10 µM; stronger effect = higher value; strain carries analog-sensitive mutant Cbk1 kinase
[15] = RAM signaling pathway blockade in yeast – S. cerevisiae, Pdr1DBD-CYC8 efflux-inhibited sensitized strain, primary screen (AID 1298;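 active = RAM network inhibition above 8.4% in each of two replicates, 3 SD over the compound average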;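 note: 0% = DMSO untreated cells without growth and 100% = 10 µM 1-NA-PP1 full growth; higher means more yeast growth rescued from 5-FOA killing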); conditions: S. cerevisiae cbk1-as DSE1-URA3 strain, 5-FOA growth OD615, 2 d; at 50 µM; stronger effect = higher value
[16] = H69AR cells + 2 uM doxorubicin, measured here: viability with 2 uM doxorubicin, stronger effect = lower value
[17] = H69AR cells, compound alone cytotoxicity

Sequence of Receptor tyrosine-protein kinase erbB-2 (Homo sapiens) (P04626 whole entry, looked up): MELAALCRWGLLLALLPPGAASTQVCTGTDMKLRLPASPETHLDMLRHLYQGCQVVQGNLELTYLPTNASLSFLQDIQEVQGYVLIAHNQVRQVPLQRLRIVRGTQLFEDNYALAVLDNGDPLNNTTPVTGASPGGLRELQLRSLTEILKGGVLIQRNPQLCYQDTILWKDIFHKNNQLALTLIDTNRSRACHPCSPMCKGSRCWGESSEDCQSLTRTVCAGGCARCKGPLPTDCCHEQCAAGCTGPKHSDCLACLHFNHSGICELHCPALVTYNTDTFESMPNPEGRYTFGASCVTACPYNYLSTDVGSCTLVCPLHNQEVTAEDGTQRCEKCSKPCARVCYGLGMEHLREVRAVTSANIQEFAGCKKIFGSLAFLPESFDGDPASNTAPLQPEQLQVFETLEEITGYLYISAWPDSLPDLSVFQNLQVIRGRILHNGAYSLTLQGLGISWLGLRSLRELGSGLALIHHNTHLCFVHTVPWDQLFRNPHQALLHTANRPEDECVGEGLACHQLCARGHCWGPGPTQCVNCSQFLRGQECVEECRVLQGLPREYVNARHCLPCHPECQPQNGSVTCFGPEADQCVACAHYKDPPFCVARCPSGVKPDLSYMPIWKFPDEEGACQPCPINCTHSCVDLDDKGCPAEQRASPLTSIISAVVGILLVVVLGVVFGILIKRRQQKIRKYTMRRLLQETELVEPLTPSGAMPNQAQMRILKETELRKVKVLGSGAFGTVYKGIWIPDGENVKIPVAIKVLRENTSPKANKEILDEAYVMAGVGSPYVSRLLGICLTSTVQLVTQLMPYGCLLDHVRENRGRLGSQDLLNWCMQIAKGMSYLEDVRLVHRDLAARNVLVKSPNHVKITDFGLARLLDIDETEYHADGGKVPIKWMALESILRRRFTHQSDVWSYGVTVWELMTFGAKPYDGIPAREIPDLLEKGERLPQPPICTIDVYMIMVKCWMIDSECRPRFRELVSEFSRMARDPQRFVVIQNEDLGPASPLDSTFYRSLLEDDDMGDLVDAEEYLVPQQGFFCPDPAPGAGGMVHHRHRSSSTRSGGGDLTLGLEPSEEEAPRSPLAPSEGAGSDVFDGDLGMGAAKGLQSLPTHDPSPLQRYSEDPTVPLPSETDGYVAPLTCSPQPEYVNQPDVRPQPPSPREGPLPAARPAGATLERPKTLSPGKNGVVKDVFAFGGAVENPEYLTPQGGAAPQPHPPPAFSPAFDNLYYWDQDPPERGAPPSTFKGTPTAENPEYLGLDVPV

Structure (SMILES) | viability [1] | Her2 level [2] | viability [3] | viability [4] | viability [5] | differential viability (reversal) ([6]; H69AR cells + 2 uM doxorubicin) | viability [6, 16] | viability [6, 17] | inhibition [7] | inhibition [8] | growth inhibition [9] | growth inhibition [10] | viability increase [11] | viability [12] | viability [13] | inhibition [14] | RAM network inhibition [15]
O=C(NC(=O)c1cccc(F)c1)OC[C@@H]1CCCN2CCCC[C@H]12 | 102% | 111% (inactive) | 102% (inactive) | 110% (inactive) | 96.5% (inactive) | 0.59% (inactive) | 95.9% | 96.5% | -6% (inactive) | 1.48% (inactive) | 1.28% (inactive) | -9.63% (inactive) | -0.15% (inactive) | 99.4% (inactive) | 96.3% (inactive) | 0.89% (inactive) | 9.99% (inactive)
O=C(COc1ccc(=O)n(-c2ccccc2)n1)Nc1ccccc1 | 96% | 95.5% (inactive) | 96% (inactive) | 102% (inactive) | 98.8% (inactive) | 6.32% (inactive) | 92.4% | 98.8% | -4.4% (inactive) | 0.82% (inactive) | -1.58% (inactive) | 9.99% (inactive) | -1.83% (inactive) | 109% (inactive) | 98.6% (inactive) | 2.81% (inactive) | 1.04% (inactive)
CC(C)(C)SCCNC(=O)COc1ccccc1 | 112% | 88.5% (inactive) | 112% (inactive) | 88.4% (inactive) | 96.8% (inactive) | 11.8% (inactive) | 85% | 96.8% | -6.22% (inactive) | 4% (inactive) | -2.07% (inactive) | 4.92% (inactive) | 0.03% (inactive) | 95.7% (inactive) | 96.6% (inactive) | 1.81% (inactive) | 2.63% (inactive)
O=S(=O)(c1ccccc1)N1CCN(S(=O)(=O)c2ccccc2)C1 | 83.5% | 102% (inactive) | 83.5% (inactive) | 97.5% (inactive) | 95.8% (inactive) | 7.07% (inactive) | 88.7% | 95.8% | -3.21% (inactive) | -4.5% (inactive) | -7.65% (inactive) | 6.15% (inactive) | -1.27% (inactive) | 93.8% (inactive) | 93.5% (inactive) | -0.14% (inactive) | 3.22% (inactive)
COc1ccccc1CC(=O)Nc1ccc(OC)c(OC)c1 | 102% | 98.5% (inactive) | 102% (inactive) | 101% (inactive) | 89.6% (inactive) | 6% (inactive) | 83.6% | 89.6% | -6.76% (inactive) | 5.74% (inactive) | -8.11% (inactive) | -4.82% (inactive) | -0.4% (inactive) | 101% (inactive) | 104% (inactive) | 1.22% (inactive) | 2.2% (inactive)
CCn1cc(C(=O)NCCCOC)c(=O)c2cc(S(=O)(=O)N(C)C)ccc21 | 92% | 106% (inactive) | 92% (inactive) | 89.3% (inactive) | 87.6% (inactive) | -23.8% (inactive) | 111% | 87.6% | -1.73% (inactive) | -5.33% (inactive) | -8.04% (inactive) | -9.63% (inactive) | -2.52% (inactive) | 97.6% (inactive) | 94.2% (inactive) | 0.395% (inactive) | 0.52% (inactive)
Cc1cc(C)nc(NC2=NCC(=O)N2c2ccccc2Br)n1 | 93% | 93.5% (inactive) | 93% (inactive) | 101% (inactive) | 89.8% (inactive) | -10.2% (inactive) | 100% | 89.8% | -7.07% (inactive) | -2.33% (inactive) | -2.53% (inactive) | 4.3% (inactive) | -0.37% (inactive) | 95.4% (inactive) | 100% (inactive) | 2.06% (inactive) | 8.53% (inactive)
COc1ccc(NC(=O)C2CCCN2S(=O)(=O)c2cccc3cccnc23)c(OC)c1 (stereo not drawn) | 96% | 106% (inactive) | 96% (inactive) | 90.5% (inactive) | 95% (inactive) | -0.87% (inactive) | 95.9% | 95% | 91.4% (active) | 84.7% (active) | 98.5% (active) | 95.7% (active) | -2.76% (inactive) | 91.6% (inactive) | 84.3% (inactive) | 0.91% (inactive) | -1.73% (inactive)
CC1(C)CC(=O)C(C=NCC2CCNCC2)=C(O)C1 | 104% | 117% (inactive) | 104% (inactive) | 106% (inactive) | 93.8% (inactive) | -4.75% (inactive) | 98.5% | 93.8% | 1.04% (inactive) | 1.67% (inactive) | -20.1% (inactive) | -16.9% (inactive) | -1.11% (inactive) | 92.2% (inactive) | 92.3% (inactive) | 2.66% (inactive) | 6.82% (inactive)

— PubChem BioAssay
